According to PubChem BioAssay (EPA / NIEHS):
Active and inactive are the calls of the source. Rule for the calls: active = hit-call score of the fitted dose curve at least 0.9, where 1 is the maximum; inactive = score below 0.9.

Experiments:
[1] = read-out: Matrix Metallopeptidase 9 (MMP9), MMP9 (gene 4318); test: BSK_BE3C_MMP9: BioMAP Diversity Plus: BE3C Assay for Matrix Metallopeptidase 9 (MMP9) Biomarker Activity (AID 2284283); settings: primary human bronchial epithelial cells
Procedure, shortened: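 Human primary bronchial epithelial cells exposed 24 h to compound. MMP9 quantified by ELISA. SRB total-protein staining of parallel cultures assesses cytotoxicity. Positive-direction fit relative to DMSO.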

[2] = read-out: Plasminogen activator inhibitor-1 (PAI1), SERPINE1 (gene 5054); test: BSK_CASM3C_PAI1: BioMAP Diversity Plus: CASM3C Assay for Plasminogen activator inhibitor-1 (PAI1) Biomarker Activity (AID 2284284); settings: primary human coronary artery smooth muscle cells;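 note: PAI-1 protein level measured by ELISA 24 h after dosing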
[3] = read-out: Monocyte Chemoattractant Protein-1 (MCP1), CCL2 (gene 6347); test: BSK_hDFCGF_MCP1: BioMAP Diversity Plus: hDFCGF Assay for Monocyte Chemoattractant Protein-1 (MCP1) Biomarker Activity (AID 2284285); settings: primary human foreskin fibroblasts
Procedure, shortened: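 Human foreskin fibroblasts (hDFCGF system) were exposed to compound and secreted MCP-1 was measured by ELISA after 24 hours. Activity was fitted relative to DMSO. Cytotoxicity was checked by SRB total-protein staining in parallel cultures.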

[4] = read-out: CD40, CD40 (gene 958); test: BSK_IMphg_CD40: BioMAP Diversity Plus: IMphg Assay for CD40 Biomarker Activity (AID 2284288); settings: primary human endothelial cells with macrophages
Procedure, shortened: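 Venular endothelial cells co-cultured with macrophages (human primary), CD40 measured by ELISA 24 h after dosing. Positive-direction fit vs DMSO baseline; cytotoxicity tracked by SRB total-protein staining in parallel cultures.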

[5] = read-out: TIMP metallopeptidase inhibitor 2 (TIMP2), TIMP2 (gene 7077); test: BSK_hDFCGF_TIMP2: BioMAP Diversity Plus: hDFCGF Assay for TIMP metallopeptidase inhibitor 2 (TIMP2) Biomarker Activity (AID 2284289); settings: primary human foreskin fibroblasts
Procedure, shortened: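 Primary human foreskin fibroblasts in the hDFCGF system, dosed for 24 h; TIMP-2 level measured by ELISA, fitted in the positive direction against DMSO; cytotoxicity checked in parallel by sulforhodamine B total protein staining.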

[6] = read-out: Interleukin-1 alpha (IL1a), IL1A (gene 3552); test: BSK_IMphg_IL1a: BioMAP Diversity Plus: IMphg Assay for Interleukin-1 alpha (IL1a) Biomarker Activity (AID 2284290); settings: primary human endothelial cells with macrophages
Procedure, shortened: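 Human venular endothelial cells co-cultured with macrophages, IMphg system. IL-1α is measured by ELISA 24 h after dosing and fitted in the positive direction against DMSO. Cytotoxicity is assessed by SRB staining of parallel cultures.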

[7] = read-out: E-selectin (Homo sapiens) (UniProt P16581); test: BSK_IMphg_ESelectin: BioMAP Diversity Plus: IMphg Assay for Eselectin Biomarker Activity (AID 2284291); settings: primary human endothelial cells with macrophages
Procedure, shortened: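 Human venular endothelial cell–macrophage co-culture, E-selectin measured by ELISA 24 h after chemical dosing. Signal fitted in the positive direction against DMSO as negative control and baseline.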

[8] = BSK_IMphg_SRB: Viability Assessment in the BioMAP Diversity Plus: IMphg Assay (AID 2284292); settings: primary human endothelial cells with macrophages;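 note: measured one day after compound addition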
Procedure, shortened: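 Human venular endothelial cells with macrophages, 24 h after chemical dosing; total protein by 0.1% SRB staining after 10% TCA fixation, read at 560 nm. Positive-direction fitting versus DMSO baseline.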

[9] = read-out: Macrophage colony-stimulating factor (MCSF), CSF1 (gene 1435); test: BSK_IMphg_MCSF: BioMAP Diversity Plus: IMphg Assay for Macrophage colony-stimulating factor (MCSF) Biomarker Activity (AID 2284293); settings: primary human endothelial cells with macrophages
Procedure, shortened: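 Co-culture of human venular endothelial cells and macrophages, 24 hours of chemical exposure. M-CSF quantified by ELISA, with parallel SRB total-protein staining for cytotoxicity; activity fitted relative to DMSO.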

[10] = BSK_IMphg_SRB.Mphg: Macrophage Viability Assessment in the BioMAP Diversity Plus: IMphg Assay (AID 2284295); settings: primary human endothelial cells with macrophages
Procedure, shortened: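 Venular endothelial cells co-cultured with macrophages, read 24 h after dosing. Total protein measured by 0.1% SRB staining after 10% TCA fixation, absorbance at 560 nm. Fitted in positive direction against DMSO baseline.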

[11] = read-out: Thrombomodulin, THBD (gene 7056); test: BSK_LPS_Thrombomodulin: BioMAP Diversity Plus: LPS Assay for Thrombomodulin Biomarker Activity (AID 2284296); settings: primary human HUVEC with PBMC
Procedure, shortened: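 Human umbilical vein endothelial cells co-cultured with PBMC and stimulated with LPS; cell-surface thrombomodulin measured by ELISA 24 hours after compound. Gain or loss versus DMSO; cytotoxicity checked by SRB staining in parallel cultures.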

[12] = IUF_NPC2c_oligodendrocyte_migration_120hr: Leibniz Research Institute for Environmental Medicine (IUF) 120-hour Neural Progenitor Cell Migration Assay for Oligodendrocyte Migration (NPC2c) (AID 2284297);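 note: O4-positive oligodendrocyte migration distance divided by radial glia migration distance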
Procedure, shortened: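 Human fetal neural progenitor spheres (0.3 mm) are plated on poly-D-lysine/laminin in N2 differentiation medium and exposed for 120 h, with half-medium renewal at day 3. Oligodendrocyte (O4+) migration distance comes from ICC imaging, normalised to radial glia migration.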

[13] = IUF_NPC2a_radial_glia_migration_120hr: Leibniz Research Institute for Environmental Medicine (IUF) 120-hour Neural Progenitor Cell Migration Assay for Radial Glia Migration (NPC2a) (AID 2284298)
Procedure, shortened: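 Human fetal-cortex neural progenitor spheres (0.3 mm) plated on poly-D-lysine/laminin in N2 differentiation medium, exposed 120 h at 37C with half-medium renewal at day 3. Radial glia migration distance (um) measured from Hoechst-stained nuclei images; DMSO baseline.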

[14] = IUF_NPC2a_radial_glia_migration_72hr: Leibniz Research Institute for Environmental Medicine (IUF) 72-hour Neural Progenitor Cell Migration Assay for Radial Glia Migration (NPC2a) (AID 2284299)
Procedure, shortened: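 Human fetal neural progenitor spheres (0.3 mm) plated on poly-D-lysine/laminin in N2 differentiation medium and exposed from day 0 at 7 concentrations; radial glia migration distance from sphere edge measured at 72 h on brightfield images, mean of four directions, vs DMSO.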

[15] = IUF_NPC2b_neuronal_migration_120hr: Leibniz Research Institute for Environmental Medicine (IUF) 120-hour Neural Progenitor Cell Migration Assay for Neuron Migration (NPC2b) (AID 2284300)
Procedure, shortened: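 0.3 mm hNPC spheres on poly-D-lysine/laminin in N2 differentiation medium exposed 120 h, half-medium refresh day 3; 7 concentrations, DMSO max 0.1%. Neuron (TUBB3) distance from sphere core by ICC imaging, normalised to radial glia migration.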

[16] = IUF_NPC3_neuronal_differentiation_120hr: Leibniz Research Institute for Environmental Medicine (IUF) 120-hour Neuronal Differentiation Assay (NPC3) (AID 2284301)
Procedure, shortened: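 Human fetal (GW 16-19) neural progenitor spheres (0.3 mm) plated on poly-D-lysine/laminin in N2 differentiation medium, exposed 120 h at 37C with half-medium renewal day 3; 7 concentrations. TUBB3+ cells as % of Hoechst nuclei, CNN-identified; DMSO baseline.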

[17] = IUF_NPC4_neurite_length_120hr: Leibniz Research Institute for Environmental Medicine (IUF) 120-hour Neuronal Morphology Assay for Neurite Length (NPC4) (AID 2284302)
Procedure, shortened: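 Human fetal neural progenitor spheres (0.3 mm) plated on poly-D-lysine/laminin in N2 differentiation medium, exposed from day 0 for 120 h with half-medium refresh at day 3, 37C. Mean neurite length (um) of TUBB3-positive neurons from skeletonized immunostaining images; DMSO ≤0.1%.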

[18] = read-out: Interleukin-10 (IL10), IL10 (gene 3586); test: BSK_IMphg_IL10: BioMAP Diversity Plus: IMphg Assay for Interleukin-10 (IL10) Biomarker Activity (AID 2284294); settings: primary human endothelial cells with macrophages
Procedure, shortened: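 Human venular endothelial cells cocultured with macrophages, dosed 24 h; IL-10 measured by ELISA, activity relative to DMSO. Cytotoxicity assessed in parallel cultures by sulforhodamine B total-protein staining.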

[19] = read-out: Intercellular Adhesion Molecule 1 (ICAM1), ICAM1 (gene 3383); test: BSK_hDFCGF_ICAM1: BioMAP Diversity Plus: hDFCGF Assay for Intercellular Adhesion Molecule 1 (ICAM1) Biomarker Activity (AID 2284287); settings: primary human foreskin fibroblasts
Procedure, shortened: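 Primary human foreskin fibroblasts (hDFCGF system) dosed with chemical; ICAM-1 quantified by ELISA at 24 h relative to DMSO. Parallel SRB total-protein staining to assess overt cytotoxicity.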

Measured: outcome

Sequence of E-selectin (Homo sapiens) (P16581 whole entry, looked up): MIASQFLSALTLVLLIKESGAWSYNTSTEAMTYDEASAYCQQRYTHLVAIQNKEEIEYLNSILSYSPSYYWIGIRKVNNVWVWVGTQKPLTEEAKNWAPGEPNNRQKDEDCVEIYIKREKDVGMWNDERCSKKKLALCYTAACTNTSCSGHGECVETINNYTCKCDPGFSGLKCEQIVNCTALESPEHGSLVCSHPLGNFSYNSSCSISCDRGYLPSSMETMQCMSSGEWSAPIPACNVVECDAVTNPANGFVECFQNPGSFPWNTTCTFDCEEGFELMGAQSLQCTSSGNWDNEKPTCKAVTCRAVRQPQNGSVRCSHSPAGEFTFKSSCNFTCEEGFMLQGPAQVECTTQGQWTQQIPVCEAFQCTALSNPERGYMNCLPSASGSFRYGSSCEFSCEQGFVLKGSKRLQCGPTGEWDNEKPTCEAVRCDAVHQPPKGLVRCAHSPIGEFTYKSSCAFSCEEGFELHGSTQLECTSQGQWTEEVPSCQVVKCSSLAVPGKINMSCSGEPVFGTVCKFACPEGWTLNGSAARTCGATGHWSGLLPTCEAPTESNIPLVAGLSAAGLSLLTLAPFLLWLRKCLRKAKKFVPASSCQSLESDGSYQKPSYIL

FC(F)(F)C(F)(F)C(F)(F)C(F)(F)C(F)(F)CCI
not listed: [12] | [13] | [14] | [15] | [16] | [17] | [18] | [19]
inactive: all other assays above

OC[C@@H](O)[C@@H](O)[C@H](O)[C@@H](O)CO
inactive: [12] | [13] | [14] | [15] | [16] | [17]

O=C(O)C(F)(OC(F)(F)C(F)(OC(F)(F)C(F)(F)C(F)(F)F)C(F)(F)F)C(F)(F)F (stereo not given)
not listed: [12] | [13] | [14] | [15] | [16] | [17] | [18] | [19]
inactive: all other assays above

O=C(O)C(F)(F)C(F)(F)F
not listed: [12] | [13] | [14] | [15] | [16] | [17] | [18] | [19]
inactive: all other assays above

FC(F)(F)C(F)(F)C(F)(F)C(F)(F)C(F)(F)C(F)(F)C(F)(F)C(F)(F)F
not listed: [12] | [13] | [14] | [15] | [16] | [17] | [19]
inactive: all other assays above

O=S(=O)(O)C(F)(F)C(F)(F)C(F)(F)C(F)(F)C(F)(F)C(F)(F)C(F)(F)F
not listed: [12] | [13] | [14] | [15] | [16] | [17] | [18] | [19]
inactive: all other assays above

O=C(O)C(F)(F)C(F)(F)OC(F)(F)F
not listed: [12] | [13] | [14] | [15] | [16] | [17] | [18]
inactive: all other assays above

FC(F)(F)C(F)(F)C(F)(F)C(F)(F)C(F)(F)C(F)(F)C(F)(F)I
not listed: [12] | [13] | [14] | [15] | [16] | [17] | [18] | [19]
inactive: all other assays above
